High-throughput results from PubChem BioAssay.
KB-3-1 cytotox: qHTS assay for MDR1-selective chemotherapeutics: Primary screen using the parental adenocarcinoma cell KB-3-1. KB-3-1 viability, CellTiter-Glo ATP luminescence, 72 h. Potency, µM (titrated, usually from 46.1 µM), usual class: cytotoxic. 400,000 tested, 1.4% active. AID 1347075, 2019; note: % is set by controls: 0 for no effect and ±100 for the full control effect; nearly all actives have a fitted effect of over 60% in size
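Cytotoxicity measured as CellTiter-Glo luminescence after 72 h at 37 C. Compound titrations were pinned onto drug-naive KB-3-1 parental adenocarcinoma cells grown in DMEM with 10% FBS, and normalized data fitted to concentration-response curves.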
MCF10A rerep: A quantitative high throughput screen for small molecules that induce DNA re-replication in MCF 10a normal breast cells; MCF 10A DNA re-replication, Hoechst nuclear intensity, 48 h; Potency, µM (doses to about 46.1 µM), for inactives: at the highest dose activity, positive = re-replication, hits mostly activators; 350,000 tested, 2.9% active; note: % of control where 0% means no effect; nearly all actives have a fitted effect of over 50% in size
HT1080 IDH1KD tx: qHTS for induction of synthetic lethality in tumor cells producing 2HG: qHTS for the HT-1080-IDH1KD cell line; AID 686971, 2013; Potency, µM (titrated, usually from 46.1 µM), for inactives: at the highest dose activity, negative = toxicity, most hits filed as cytotoxic; HT-1080 IDH1 knockdown viability, ATP luminescence, 48 h; 360,000 tested, 2% active;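 note: 0% = DMSO wells and -100% = cell-free medium wells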
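Viability of IDH1-knockdown HT-1080 fibrosarcoma cells was assessed by CellTiter-Glo after 48 h at 37 °C with titrated compound; concentration-effect curves were classified by fit quality and response size.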
KB-V1 cytotox: qHTS assay for MDR1-selective chemotherapeutics: Primary screen using the drug-selected MDR subline cells KB-V1. KB-V1 MDR cells viability, CellTiter-Glo, 72 h. Potency, µM (titrated, usually from 46.1 µM), actives largely listed as cytotoxic. 400,000 tested, 3.4% active; note: % is set by controls: 0 for no effect and ±100 for the full control effect; nearly all actives have a fitted effect of over 60% in size
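qHTS viability screen in drug-selected KB-V1 MDR cells: 72 h compound treatment at 37 degrees C, ATP luminescence end point.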
SW480 rerep: A quantitative high throughput screen for small molecules that induce DNA re-replication in SW480 colon adenocarcinoma cells; 340,000 tested, 1.8% active; SW480 DNA re-replication, Hoechst DNA content imaging, 48 h; Potency, µM (series often up to 46.1 µM), for the others: at the top dose re-replication activation, hits mostly activators; note: % of control where 0% means no effect; nearly all actives have a fitted effect of over 55% in size
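Quantitative HTS format with DMSO vehicle controls; 48 hr drug incubation at 37 C, then 40 min Hoechst staining and scanning imager measurement at 405 nm excitation.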
HT1080NT lethal: qHTS for induction of synthetic lethality in tumor cells producing 2HG: qHTS for the HT-1080-NT fibrosarcoma cell line. 360,000 tested, 1.6% active. Potency, µM (doses to about 46.1 µM), without a hit: at the highest dose activity, negative = less viability, hits mostly cytotoxic. HT-1080-NT fibrosarcoma viability, CellTiter-Glo ATP luminescence, 48 h;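 note: NT is the 2HG producing partner of a matched IDH1 knockdown line; 0% = DMSO-treated cells and -100% = media-only wells without cells; nearly all actives have a fitted effect of over 55% in size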
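Viability of the 2HG-overproducing fibrosarcoma line after 48 hours of compound exposure at 37 degrees C was determined by luminescence with CellTiter-Glo, and concentration-effect curves were then fitted and categorized.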
* = called active by the depositor; i = inactive; ? = inconclusive; nt = not tested or not shown; ! = a repeat was not active; [ ] = remark or other dose. Hits are enriched below; roughly 7.9% of the tested compounds scored in any of these assays. Calls come from the whole dose curve; as a rule, active = well fitted curve in the direction sought with a large enough effect; inconclusive = small, poorly fitted or top-dose-only effect, or another doubt; inactive = no such curve, though single readings can be large; an effect the other way counts as inactive or inconclusive. Potency is the fitted concentration of half-maximal effect.

SMILES	KB-3-1 cytotox	MCF10A rerep	HT1080 IDH1KD tx	KB-V1 cytotox	SW480 rerep	HT1080NT lethal
CC(C)NC(=O)CC(=O)Nc1ccc2nc3n(c(=O)c2c1)CCCCC3	i	nt	nt	?	nt	nt
Cc1cc(C)n(-c2nnc(NC(C)(C)C)nn2)n1	i	?	5%	i	10%	2%
COc1ccc(OC)c(CCNC(=O)c2c(C)oc3ncn(CC(C)C)c(=O)c23)c1	i	nt	nt	i	nt	nt
Cc1cccc(CS(=O)(=O)c2ncc(Cl)c(C(=O)Nc3nnc(C(C)C)s3)n2)c1	16µM*	?	7.3µM*	16µM*	?	10µM*
Cc1oc2ncn(C)c(=O)c2c1C(=O)N(C)c1ccccc1F	i	nt	nt	i	nt	nt
Cc1ccc2nc(Cl)c3cc(C(=O)NCCCN(C)Cc4ccccc4)sc3c2c1	i	nt	nt	i	nt	nt
N#CC1=C2SCC(O)(c3ccccc3)N2C(=O)CC1c1ccccc1 (stereo not given)	1.3µM*	5.8µM*	?	1.8µM*	12µM*	1.3µM*
Cc1ccc(CCNC(=O)c2ccc3c(=O)n(-c4ccc(C)cc4)c(=O)[nH]c3c2)cc1	i	nt	nt	i	nt	nt
O=C(Nc1ccc(S(=O)(=O)N2CCOCC2)cc1)c1ccc([N+](=O)[O-])o1	?	?	8.2µM*	?	-9%	18µM*
COC(=O)[C@H](Cc1ccccc1)NS(=O)(=O)c1ccc(F)cc1Br	i	0%	6%	i	-3%	9%
CCOC(=O)c1c(C)[nH]c(C(=O)NNC(=O)c2ccccc2)c1C	i	-12%	17%	i	-4%	8%
CC(C)(C)c1ccc(C(=O)N2CCN(CCNC(=O)C(=O)NCc3ccccc3)CC2)cc1	i	-1%	2%	7.3µM*	-3%	8%
COc1cc(C(=O)NCC(=O)N2CCN(S(=O)(=O)c3cc(C)ccc3C)CC2)cc(OC)c1OC	3.3µM*	?	6.5µM*	?	8.2µM*	7.3µM*
O=C(OCn1ncc(Cl)c(Cl)c1=O)c1cccc(C(F)(F)F)c1	4.6µM*	5.8µM*	21µM*	?	5.8µM*	?
CCN1CCN(c2ncc(C(=O)Nc3ccccc3C(=O)OC)c3ccccc23)CC1	?	?	?	?	?	21µM*
CC(=O)Nc1ccccc1-c1nc2ccccc2n(C(C)C(=O)Nc2ccccc2C(F)(F)F)c1=O (stereo not given)	i	nt	nt	i	nt	nt
O=c1[nH]c2cc([N+](=O)[O-])c([N+](=O)[O-])cc2[nH]c1=O	i	0%	1%	i	6.5µM*	-10%
CCOCCOC(=O)c1[nH]c2c(c1C)C(=O)CC(c1cc(OC)c(OC)c(OC)c1)C2 (stereo not given)	?	-22%	-22%	i	3%	-16%
COC(=O)c1cc(NC(=O)c2oc(=O)c3ccccc3c2-c2ccccc2)cc(C(=O)OC)c1	i	nt	nt	i	nt	nt
CC1(C)CC2(OC2c2ccccc2[N+](=O)[O-])C(=O)c2ccccc21 (stereo not given)	i	nt	-12%	?	nt	-12%
CCCCC[C@H](C)N1C[C@H](COCc2ccccc2)Oc2cc(N3CC[C@H](O)C3)ccc2S1(=O)=O	i	nt	?	i	nt	?
COc1cc2nc(NC3CCN(Cc4ccccc4)CC3)nc(N3CCCN(C)CC3)c2cc1OC	nt	nt	2.8µM*	nt	nt	6.3µM*
O=C(Nc1nc(-c2ccco2)c(-c2ccco2)s1)c1cnccn1	i	7%	?	2.1µM*	5%	-23%
Cc1nc2c3cc(F)ccc3n(Cc3ccccc3F)c2s1	?	105%	18µM*	?	?	21µM*
Cn1c(CSCc2ccc(F)cc2)nnc1SCC(=O)Nc1nccs1	?	7%	-2%	23µM*	0%	-27%
SMILES	KB-3-1 cytotox	MCF10A rerep	HT1080 IDH1KD tx	KB-V1 cytotox	SW480 rerep	HT1080NT lethal
COC(=O)c1sccc1S(=O)(=O)N(CC(=O)NCc1ccc(C)cc1)c1ccc(Cl)cc1	i	nt	nt	i	nt	nt
O=c1[nH]c2ccccc2c(=O)c2ccccc12	i	nt	-4%	i	nt	-1%
Cn1c(C(=O)N(Cc2ccccc2)Cc2cccs2)cc2sccc21	i	16µM*	-29%	15µM*	14%	-1%
CCCCC(O)(c1ccccc1)C(CN1CCOCC1)c1ccccc1 (stereo not given)	i	-9%	-7%	i	-2%	-6%
CC(C)COc1ccc(C(=O)Nc2ccc(NC(=O)c3ccco3)c(Cl)c2)cc1	i	?	15µM*	i	14%	?
Cc1c(Cl)c([N+](=O)[O-])nn1CC(=O)NC(C)C1CC2CCC1C2 (stereo not given)	23µM*	26%	-6%	i	-2%	-3%
NC(=O)C1CCN(c2ncc(-c3ccc4c(c3)OCO4)s2)CC1	i	nt	nt	i	nt	nt
CN(C)S(=O)(=O)N1CCC(Oc2ccc(C(=O)N3C[C@H]4CC[C@H]3C4)cc2)CC1	nt	-3%	-18%	nt	-14%	?
O=C(C[n+]1csc2ccccc21)c1cccc([N+](=O)[O-])c1	i	nt	nt	i	nt	nt
Cc1ccc(NC(=O)CCC(=O)NNC(=S)Nc2ccccc2)c(C)c1	i	-2%	0%	i	0%	7%
O=C(NCc1cccnc1)c1ccc(NC(=O)c2cccc([N+](=O)[O-])c2)cc1	i	?	3.7µM*	i	6%	?
CCCN1CNc2c(c(=O)[nH]c(=S)n2CCc2cc(Cl)ccc2Cl)C1	nt	nt	-7%	nt	nt	-18%
Cc1c(Cl)c([N+](=O)[O-])nn1CCCC(=O)Nc1cccc(Cl)c1Cl	i	2%	7%	16µM*	-7%	2%
O=C(CCC(=O)OCC(=O)c1ccccc1)Nc1cccc2cccnc12	i	16µM*	8%	i	18µM*	0%
Cc1cccc(N2CCN(C(=O)C3CCCN(S(=O)(=O)c4ccc5c(c4)oc(=O)n5C)C3)CC2)c1C (stereo not given)	7.3µM*	nt	nt	i	nt	nt
Cc1nn(CCCC(=O)Nc2cnn(Cc3ccc(F)cc3)c2)c(C)c1[N+](=O)[O-]	i	-2%	2%	i	-2%	2%
COC(=O)c1sc(S(=O)(=O)N2CCN(c3ccccc3)CC2)c(C(=O)OC)c1C	i	12%	0%	8.2µM*	-5%	-3%
